# Laboratory results reported in PubChem BioAssay.
# A number with no mark means an inactive call. The rule behind the calls is not given here.
# Target: Pantothenate synthetase (Mycobacterium tuberculosis (strain ATCC 25618 / H37Rv)) (UniProt P9WIL5)
# Assay: Coupled enzyme confirmation of inhibitors against recombinant Mtb PanC (AID 375);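 note: 0% = full reaction with vehicle and 100% = no enzyme background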
# Conditions: coupled enzyme assay; at 10 µM, active compounds read high
# Sequence of Pantothenate synthetase (Mycobacterium tuberculosis (strain ATCC 25618 / H37Rv)) (P9WIL5 whole entry, looked up): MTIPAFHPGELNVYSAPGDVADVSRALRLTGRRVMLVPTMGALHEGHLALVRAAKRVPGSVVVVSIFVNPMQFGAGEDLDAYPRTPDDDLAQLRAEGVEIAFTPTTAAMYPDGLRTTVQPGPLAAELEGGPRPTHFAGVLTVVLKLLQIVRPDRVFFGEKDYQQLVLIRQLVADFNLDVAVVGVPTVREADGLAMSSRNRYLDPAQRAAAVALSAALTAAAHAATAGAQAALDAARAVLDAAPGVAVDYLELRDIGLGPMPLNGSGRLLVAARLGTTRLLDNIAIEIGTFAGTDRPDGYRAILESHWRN
row,SMILES,inhibition
1,COc1ccc(S(=O)(=O)NC(C)C(=O)Nc2cccc(C(C)=O)c2)cc1 (centres undefined),0%
2,COc1ccc(-n2nnc3c(=O)n(C/C=C/c4ccccc4)cnc32)cc1,2%
3,COc1ccc(-c2cn3cc(C)ccc3n2)cc1OC,8%
4,COCC(=O)Nc1sc2c(c1C(=O)OC)C(C(=O)OC)CC2 (centres undefined),0%
5,COc1ccccc1NC(=O)CSc1nnc(-c2ccncc2)o1,0%
6,Cc1cc(C(=O)Nc2cccc(O)c2)c(C)o1,20%
7,CCn1c(SCc2cccc(C(F)(F)F)c2)nnc1-c1ccco1,0%
8,Cc1cc(C)nc(SCc2nnc(SCC(=O)Nc3ncc(C)s3)n2Cc2ccco2)n1,0%
9,CCOC(=O)N1CCN(C(=O)COc2ccc(S(=O)(=O)NC(C)C)cc2)CC1,0%
10,CCOC(=O)c1cnc(SCC)[nH]c1=O,0%
11,COc1cc2c(cc1OC)-c1cc(Nc3ccc4c(c3)OCCO4)nc(=O)n1CC2,2%
12,C=CCn1c(=O)/c(=C/c2ccc(O)cc2)s/c1=C(/C#N)c1nnc2n1CCCCC2,0%
13,CSc1nnc(-c2cnccn2)n1C,0%
14,COc1ccc(C(=O)NCC(=O)NC2=NCCS2)cc1,0%
15,O=C1c2cccnc2C(=O)N1c1cccc(-c2nc3ccccc3o2)c1,3%
16,C=CCn1c(SCC(=O)Nc2ccccc2OC)nnc1-c1ccco1,4%
17,CN(C)CCCN1C(=O)c2oc3ccccc3c(=O)c2C1c1cccs1 (centres undefined),0%
18,COCCNC(=O)Cn1nc(C(F)(F)F)c(Br)c1C,0%
19,CCOC(=O)c1c(C)oc2c1c(C(c1ccncc1)N1CCOCC1)c(O)c1ccccc12 (centres undefined),0%
20,Cc1ccc(-n2nnnc2SCC(=O)c2cc(C)n(CC3CCCO3)c2C)cc1 (centres undefined),0%

row,SMILES,inhibition
1,COc1cccc(NS(=O)(=O)c2ccc3[nH]cc(C(=O)NC4CC4)c(=O)c3c2)c1,2%
2,O=P(O)(CCc1ccccc1)CN1CCCCC1,6%
3,CCCC(C)C(=O)Nc1ccc(C(N)=O)cc1 (centres undefined),3%
4,CN=C(Nc1ccc2c(c1)OCO2)SC1CC(=O)N(c2ccccc2)C1=O (centres undefined),0%
5,Cc1cccc(C)c1OCc1nnc2c3cnn(C)c3ncn12,0%
6,COCCCNC(=O)c1ccccc1NS(=O)(=O)c1ccc(C)cc1,1%
7,CCOc1ccc(-c2cc(C(=O)N3CCN(c4ccccn4)CC3)c3ccccc3n2)cc1,2%
8,CC(C)CCn1c(NCCc2ccccc2)nc2c1c(=O)n(C)c(=O)n2C,0%
9,O=C(Cc1cccs1)Nc1nnc(CCc2ccccc2)s1,0%
10,COc1ccccc1NC1=C(C)C(=O)CC1,0%
11,CCOC(=O)Cc1nn2c(=O)cc(C)nc2s1,0%
12,CN(C)c1ccc(NC(=O)c2cc3c(=O)n4ccccc4nc3n2C)cc1,7%
13,COCCNC(=O)C(c1ccc(C)o1)N(Cc1ccc(F)cc1)C(=O)Cn1nnc2ccccc21 (centres undefined),8%
14,C[C@H](CCC(=O)O)[C@H]1CC[C@H]2[C@@H]3C(=O)C[C@@H]4CC(=O)CC[C@]4(C)[C@H]3CC(=O)[C@]12C,2%
15,O=c1c2cc(N3CCOCC3)ccc2[nH]c(=S)n1CCCN1CCCCC1,1%
16,O=C(Nc1cccc2ccccc12)c1cnccn1,0%
17,O=C(COc1ccccc1Cl)OCC(=O)N1CCN(S(=O)(=O)c2ccccc2)CC1,8%
18,CCN(CC)CCCn1c(=S)[nH]c2cc(Cl)ccc2c1=O,0%
19,COc1ccc2c(c1)cc(C(=O)O)n2C,6%
